Screening data deposited in PubChem by National Center for Advancing Translational Sciences (NCATS).
12-LOX inh – Primary qHTS assay for inhibitors of human arachidonate 12S-lipoxygenase (ALOX12): Round 2; AID 1671190, 2021; Potency, µM (titrated, usually from 108 µM), for the others: at the highest dose activity change, negative = inhibition, actives largely listed as inhibitors; Polyunsaturated fatty acid lipoxygenase ALOX12 (Homo sapiens), P18054; purified 12hLO, xylenol orange hydroperoxide absorbance; hit rate 1.1% among 580,000; further: potency means the concentration at half of the fitted maximal effect
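Purified human 12hLO at 150 nM in 25 mM Hepes, 0.01% Triton X-100, pH 7.0, preincubated 15 min at room temperature with compound. Reaction started with 40 uM arachidonic acid, 30 min at room temperature. Hydroperoxide measured by Fe-xylenol orange, 573/405 nm absorbance ratio.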
DT40 TDP1 CPT – qHTS for Inhibitors of human tyrosyl-DNA phosphodiesterase 1 (TDP1): qHTS in cells in presence of CPT; Potency, µM (titrated, usually from 46.2 µM), for the others: top-dose activity change, negative = growth inhibition, hits mostly inhibitors; hit rate 12% among 420,000; AID 686979, 2013; chicken DT40 Tdp1-/-;hTDP1 cells + 20 nM CPT, ATP luminescence, 48 h; further: potency means the concentration at half of the fitted maximal effect; nearly all actives have a fitted effect of over 55% in size
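Chicken DT40 Tdp1-/- cells complemented with human TDP1, 400 cells/well, exposed to compounds plus 20 nM camptothecin for at least 48 h at 37 C; viability read as ATP content by CellTiter-Glo luminescence.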
DT40 TDP1 no CPT – qHTS for Inhibitors of human tyrosyl-DNA phosphodiesterase 1 (TDP1): qHTS in cells in absence of CPT; DT40 Tdp1-/- hTDP1 cells, no CPT, ATP luminescence, 48 h; Potency, µM (series often up to 46.2 µM), for inactives: at the top dose activity change, negative = growth inhibition, most hits filed as inhibitors; hit rate 15% among 420,000; further: potency means the concentration at half of the fitted maximal effect; nearly all actives have a fitted effect of over 55% in size
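A cellular qHTS used chicken DT40 cells lacking endogenous Tdp1 but carrying stably transfected human TDP1. Compounds were applied without camptothecin, and cell growth kinetics were judged by ATP-dependent luminescence after ≥48 hr.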
HT1080 IDH1KD tx – qHTS for induction of synthetic lethality in tumor cells producing 2HG: qHTS for the HT-1080-IDH1KD cell line; Potency, µM (highest dose often 46.1 µM), for the others: at the top dose activity, negative = toxicity, most hits filed as cytotoxic; AID 686971, 2013; hit rate 2% among 360,000; HT-1080 IDH1 knockdown viability, ATP luminescence, 48 h;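 further: potency means the concentration at half of the fitted maximal effect; 0% = DMSO wells and -100% = cell-free medium wells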
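HT-1080-IDH1KD cells (IDH1 knocked down), 750/well in RPMI with 5% FBS, treated with compound 48 h at 37 degrees C. Viability by CellTiter-Glo luminescence, normalised to DMSO and no-cell wells; concentration-response curves classed.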
IL1B secr inh – qHTS for Inhibitors of Inflammasome Signaling: IL-1-beta AlphaLISA Primary Screen. THP-1 LPS/ATP IL-1B secretion, AlphaLISA, 16 h; stronger effect = lower value. activity change, % at 57.5 µM. hit rate 4.7% among 360,000. AID 743279, 2014; in the data active means activity change below about -50%; inconclusive means mostly about -30% to -49%
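Secreted IL-1B measured by AlphaLISA bead assay after 16 h compound exposure of THP-1 cells; compounds (final up to 57.5 uM) added 1 h before LPS (250 ng/mL) and ATP (1.25 mM) stimulation; lower signal means less secretion.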
HT1080NT lethal – qHTS for induction of synthetic lethality in tumor cells producing 2HG: qHTS for the HT-1080-NT fibrosarcoma cell line | HT-1080-NT fibrosarcoma viability, CellTiter-Glo ATP luminescence, 48 h | Potency, µM (titrated, usually from 46.1 µM), for the others: top-dose activity, negative = less viability, hits mostly cytotoxic | hit rate 1.6% among 360,000 | AID 686970, 2013;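 further: NT is the 2HG producing partner of a matched IDH1 knockdown line; potency means the concentration at half of the fitted maximal effect; 0% = DMSO-treated cells and -100% = media-only wells without cells; nearly all actives have a fitted effect of over 55% in size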
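Toxicity toward the 2HG-producing NT line was scored as %Activity, normalised to DMSO and no-cell wells, from CellTiter-Glo luminescence after 48 hours' treatment.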
Starred values were filed as active, the others as inactive; ? = inconclusive; . = no result given; [ ] = another dose, or the depositor's remark. The sample as a whole holds a higher share of hits than the screen did. Unless noted, the call rests on the fitted dose curve; in most records, active means well fitted curve in the direction sought with a large enough effect; inconclusive means small, poorly fitted or top-dose-only effect, or another doubt; inactive means no such curve, though single readings can be large; an effect the other way counts as inactive or inconclusive. Unless noted, on the % scale 0 is the no-effect control and ±100 the full control effect.

SMILES	12-LOX inh	DT40 TDP1 CPT	DT40 TDP1 no CPT	HT1080 IDH1KD tx	IL1B secr inh	HT1080NT lethal
Cc1ccc(NC(=O)CS(=O)CC(=O)Nc2ccc(N3CCOCC3)cc2)cc1Cl (centres undefined)	?	21µM*	29µM*	-25%	-7	?
CC(C)(C)c1ccc(C2CC(=O)c3cnc(NCc4ccccc4)nc3C2)cc1 (centres undefined)	-26%	.	.	.	.	.
O=C(OCCCS(=O)(=O)c1ccccc1)c1ccc(I)cc1	-3%	.	.	.	.	.
C=C[C@H](CC(C)C)N(Cc1ccccc1)S(=O)(=O)N(Cc1ccccc1)[C@@H](C=C)CC(C)C	?	13µM*	15µM*	14%	12	1%
Cc1cc2c3c(c1)C(C)CC(C)(C)N3C(=O)C2=O (centres undefined)	1%	23µM*	?	-11%	-2	-5%
COc1ccc(-c2ccc3oc(-c4ccc(OC)cc4)c(-c4ccc(OC)cc4)c3c2)cc1	1%	?	?	23%	12	11%
COc1ccccc1Cc1c(-c2ccc(OC)c(OC)c2)nc2ccc(C)cn12	-24%	?	23µM*	?	-24	?
O=C(CN1CCN(Cc2ccc(F)cc2Cl)S1(=O)=O)Nc1ccc(F)cc1	-20%	12µM*	15µM*	.	.	.
COc1cccc(-c2nc(-c3ccccc3)c(-c3ccccc3)[nH]2)c1OCC(=O)O	?	-8%	-25%	-12%	11	-4%
CN(C)c1ccc(/C=C/c2cc[n+]([O-])c3ccccc23)cc1	.	-20%	-11%	.	.	.
COc1ccccc1N(C)S(=O)(=O)c1ccc(C(=O)Nc2ccc(C(N)=O)cc2)cc1	-2%	?	?	-4%	19	0%
O=C(CSc1ncnc2sc3c(c12)CCCC3)Nc1ncc(Cl)cc1Cl	18%	.	.	.	.	.
COc1ccc(CNC(=S)Nc2ccccc2)cc1	0%	19%	-6%	15%	13	4%
O=C(Nc1ccncc1)c1ccc(NS(=O)(=O)c2cccc(F)c2)cc1	14%	?	21µM*	-11%	35	5%
CC(C)C(=O)NC(c1ccccc1Cl)c1c(O)ccc2ccccc12 (centres undefined)	-28%	?	-27%	-4%	?	-4%[9.24 µM]
O=[N+]([O-])c1cccc2c(N3CCCC3)ccnc12	8%	8.2µM*	8.2µM*	?	-64*	-27%
CCC(C)NC(=O)CCNC(=O)NCc1ccccc1 (centres undefined)	7%	.	.	.	.	.
COc1ccc2c(c1)[nH]c1c(=O)n(/N=C/C3C(C)C=C(C)CC3C)c(=O)[nH]c12 (centres undefined)	?	?	?	0%	6	-22%
Cc1cccc(OCCNc2cc(N3CCOCC3)ccc2[N+](=O)[O-])c1	21%	?	?	?	-17	?
NC(=O)[C@@H]1CN(C(=O)C2CCC2)C[C@H]1COc1ccccc1	39%	.	.	.	.	.
COC(=O)c1cc(OC(=O)c2ccccc2)cc(C(=O)OC)c1	16%	.	.	.	.	.
COc1ccc(S(=O)(=O)N2CCC3CC2c2c(-c4ccc(C(F)(F)F)cc4)cccc23)cc1 (centres undefined)	6%	4.6µM*	5.2µM*	-22%	10	11%
CC(=O)n1c2ccccc2c2c1c1ccccc1n2C	30%	-19%	-23%	?	0	23µM*
CCc1nnc([C@@H]2CC(F)(F)CN2C(=O)c2noc(C)c2COC)o1	32%	.	.	.	.	.
